Potency and affinity values are given separately.

The Inhibition is the change of the read-out against control, counted positive when it falls.

For this assay, the system named is Staphylococcus aureus. Conditions: Concentration 32 ug.mL-1; ASSAY_TEST Inhibition of Bacterial Growth; detection method Absorption (OD600); MEDIA CAMHB; plate type 384well; NBS; CORNING #3640; time 18 hr.
Regarding `COc1cccc(Nc2ccccc2)c1-c1ccc([N+](=O)[O-])cc1`, the Inhibition is recorded as 23.81%.
Take `O=[N+]([O-])c1ccc(-c2ccccc2Nc2ccccc2)cc1F`: the Inhibition amounted to 18.96%.
For the compound `O=[N+]([O-])c1ccc(-c2ccccc2Nc2ccccc2)cc1`, the Inhibition is on record as -5.74%.
Turning to `O=[N+]([O-])c1ccc(-c2ccccc2Nc2ccccc2)c(Cl)c1`, the Inhibition is reported as 13.69%.
Consider `COc1cc([N+](=O)[O-])ccc1-c1c(Nc2ccccc2)cccc1OC`, for which the Inhibition was 27.31%.
Then `Clc1cc(Br)cc(Cl)c1-c1ccccc1Nc1ccccc1`, with 22.27%; and `Cc1cc(C)c(Nc2ccccc2-c2ccc([N+](=O)[O-])cc2)c(C)c1`, with -5.17%; and `O=[N+]([O-])c1cc(Cl)c(-c2ccccc2Nc2ccccc2)c(Cl)c1`, with 19.61%.
To `CC(=O)c1ccc(-c2ccccc2Nc2ccccc2)cc1` belongs 12.03%; to `O=[N+]([O-])c1ccc(-c2cccc3c2[nH]c2ccccc23)cc1`, 21.52%.
`O=[N+]([O-])c1ccc(-c2ccccc2N(Cc2ccccc2)c2ccccc2)cc1`: the Inhibition was determined as 20.79%.
To `Cc1cccc(C)c1Nc1ccccc1-c1ccccc1[N+](=O)[O-]` belongs 57.09%; to `CN(c1ccccc1)c1ccccc1-c1ccc([N+](=O)[O-])cc1`, 9.33%.
Then `c1ccc(Nc2ccccc2-c2ncccn2)cc1`, with 6.34%.
Then `Cc1cc([N+](=O)[O-])ccc1-c1ccccc1N(C)c1ccccc1`, with -10.68%.
Regarding `COc1cccc(Nc2ccccc2)c1-c1c(Cl)cc(Br)cc1Cl`, the Inhibition turned out to be 19.63%.
`CC[C@@H](Nc1ccccc1-c1c(Cl)cc(Br)cc1Cl)c1ccccc1`: the Inhibition worked out at 29.88%.
Turning to `O=[N+]([O-])c1ccc(-c2ccccc2Nc2ccccc2)cc1C(F)(F)F`, the Inhibition came out at 23.3%.
For `O=[N+]([O-])c1ccc(-c2c(Nc3ccccc3)cccc2-c2ccccc2)cc1`, the Inhibition was 23.01%.
Turning to `O=[N+]([O-])c1ccc2c3ccccc3n(-c3ccccc3)c2c1`, the Inhibition is 11.65%.
As to `COc1ccc(Nc2ccccc2-c2ccc([N+](=O)[O-])cc2)cc1`, the Inhibition was found to be 17.68%.
Take `COc1cccc(N(C)c2cccc(OC)c2-c2ccc([N+](=O)[O-])cc2C)c1`: the Inhibition came out at 23.07%.
Regarding `N#Cc1ccc(-c2ccccc2Nc2ccccc2)cc1`, the Inhibition came to 12.74%.
Take `COc1cc([N+](=O)[O-])ccc1-c1ccccc1Nc1ccccc1`: the Inhibition is 23.48%.
To `O=[N+]([O-])c1ccc(-c2c(Nc3ccccc3)ccc3ccccc23)cc1` belongs 8.24%; to `O=[N+]([O-])c1ccc(-c2ccccc2Nc2ccccc2Br)cc1`, 15.02%.
To `Cc1ccccc1Nc1ccccc1-c1ccc([N+](=O)[O-])cc1` belongs 21.4%.

These data come from ChEMBL document CHEMBL4513137, “CO-ADD screening of University of Manchester (UK) compounds”.
